D3 ag: D3 dopamine receptor (human) agonism; D3R DiscoveRx beta-arrestin cells, luminescence, 90 min; max activation, %; P35462; 0.58% of 410,000 active; in the data active = max activation above about 30%
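Agonist mode: compounds and dopamine controls were applied to plated cells for 90 min at 37 degrees C after an overnight attachment at 1500 cells/well. Luminescent read-out followed 30 - 60 minutes at room temperature with DiscoveRx detection reagent.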
DT40 TDP1 CPT: growth inhibition of DT40 Tdp1-/-;hTDP1 cells with camptothecin (screen for TDP1 inhibitors); chicken DT40 Tdp1-/-;hTDP1 cells + 20 nM CPT, ATP luminescence, 48 h; Potency, µM (series often up to 46.2 µM), usual class: inhibitors; 12% of 420,000 active; AID 686979; also: nearly all actives have a fitted effect of over 55% in size
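Chicken DT40 Tdp1-/- cells stably complemented with human TDP1 were seeded at 400 cells/well in medium containing 20 nM camptothecin, exposed to pin-transferred compounds, and grown at 37 °C for at least 48 hr. Viability was read as ATP luminescence.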
ClpP mod: qHTS Assay for Activators of ClpP; 1.9% of 340,000 active; Potency, µM (doses to about 57.5 µM); ATP-dependent Clp protease proteolytic subunit (Bacillus subtilis (strain 168)), P80244; purified B. subtilis ClpP, FRET peptide cleavage, 20 min; AID 651965, 2013; active = well fitted falling curve with a large enough effect; inconclusive = small, poorly fitted or top-dose-only effect; inactive = no such curve, though single readings can be large or run the other way; also: the source files actives as falling curves though it sought activators and does not explain the sign; nearly all actives have a fitted effect of over 65% in size
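Purified B. subtilis ClpP, 10 microg/mL final in Tris/HCl pH8 with KCl, BSA, glycerol and Tween-20, cleaved an Abz/nitrotyrosine-quenched decapeptide. Fluorescence (ex 320, em 430) was read at 0 and 20 min at room temperature. Delta was normalized to 5.8 microM ADEP and DMSO/no-enzyme controls.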
IL-1B inflam inh: blocks inflammasome-driven IL-1 beta release; 4.7% of 360,000 active; THP-1 LPS/ATP IL-1B secretion, AlphaLISA, 16 h; hits give low values; activity change, % at 57.5 µM; AID 743279; in the data active = activity change below about -50%; inconclusive = mostly about -30% to -49%
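Secreted IL-1B measured by AlphaLISA bead assay after 16 h compound exposure of THP-1 cells; compounds (final up to 57.5 uM) added 1 h before LPS (250 ng/mL) and ATP (1.25 mM) stimulation; lower signal means less secretion.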
D3 antag: D3 dopamine receptor (human) antagonism | D3R cells, DiscoveRx beta-arrestin luminescence, antagonist mode; hits give low values | max response, negative = inhibition, % | 2.5% of 360,000 active | AID 652054; in the data active = max response below about -50%; inconclusive = no clear call, values can overlap the other calls
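Cells plated overnight at 1500 cells/well, then exposed to library compounds with dopamine controls for 90 minutes at 37 degrees C. DiscoveRx reagent added for 30–60 minutes at room temperature; luminescence read, quantitative HTS format.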
TDP1 cell noCPT: qHTS for Inhibitors of human tyrosyl-DNA phosphodiesterase 1 (TDP1): qHTS in cells in absence of CPT | Potency, µM (doses to about 46.2 µM), actives largely listed as inhibitors | AID 686978, 2013 | 15% of 420,000 active | DT40 Tdp1-/- hTDP1 cells, no CPT, ATP luminescence, 48 h; also: nearly all actives have a fitted effect of over 55% in size
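A cellular qHTS used chicken DT40 cells lacking endogenous Tdp1 but carrying stably transfected human TDP1. Compounds were applied without camptothecin, and cell growth kinetics were judged by ATP-dependent luminescence after ≥48 hr.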
Large screens that a line does not name were inactive. Shown are actives, neighbours in structure and some others; about 21% of the full set was active somewhere. Unless noted, calls follow the shape of the dose curve; as a rule, active = well fitted inhibition curve with a large enough effect; inconclusive = small, poorly fitted or top-dose-only effect; inactive = flat fitted curve, though single readings scatter.

CNC(=O)C(=O)NCCCN1CCOCC1	none
COc1ccc(NC(C)=O)cc1NC(=O)c1cccc(S(=O)(=O)N2CCc3ccccc32)c1	none
CCc1cccc(NC(=O)Cn2c(=O)n(Cc3ccccc3)c(=O)c3c2c2cc(OC)ccc2n3C)c1	DT40 TDP1 CPT inconclusive, TDP1 cell noCPT inconclusive (no result: IL-1B inflam inh, D3 antag)
CCOC(=O)c1c(S(=O)(=O)N2CCCC(C(=O)Nc3cccc(C)n3)C2)c(C)n(C)c1C (stereo not drawn)	DT40 TDP1 CPT inconclusive, TDP1 cell noCPT inconclusive
COc1ccc(N(CC(=O)Nc2cc(C)ccc2C)S(=O)(=O)c2c(C)nn(C)c2C)cc1	DT40 TDP1 CPT inconclusive, TDP1 cell noCPT 26µM
Cc1ccc(CSc2nc3ccsc3c(=O)n2Cc2ccccn2)cc1	DT40 TDP1 CPT inconclusive, IL-1B inflam inh inconclusive, TDP1 cell noCPT 16µM
COc1ccc(S(=O)(=O)NCCc2sc(-c3cccnc3)nc2C)cc1	none (no result: DT40 TDP1 CPT, IL-1B inflam inh, D3 antag, TDP1 cell noCPT)
CCOC(=O)c1sc(NC(=O)c2cc3n(n2)C(C(F)(F)F)CC(c2cccs2)N3)c(C(=O)OCC)c1C (stereo not drawn)	DT40 TDP1 CPT inconclusive, TDP1 cell noCPT 13µM
COc1cc(OC)c(NC(=O)c2cc(CN3CCOCC3)on2)cc1Cl	none (no result: IL-1B inflam inh, D3 antag)
CCn1ccnc1CNC(=O)CC1C(=O)NCCN1Cc1ccc(OC)cc1OC (stereo not drawn)	none
CC(C)(C)c1cc(CN2CCOCC2)c(C(=O)O)o1	D3 antag -81
O=C(CC1N=C2c3ccccc3N=C(SCc3ccc(F)cc3)N2C1=O)NCc1ccc2c(c1)OCO2 (stereo not drawn)	DT40 TDP1 CPT inconclusive, TDP1 cell noCPT inconclusive (no result: IL-1B inflam inh, D3 antag)
COc1ccc(C(=O)NC(=O)COC(=O)CCS(=O)(=O)c2ccc(C)cc2)cc1	none
CC(C)(C)NC(=O)NC(=O)Cn1cc(C(F)(F)F)ccc1=O	none
Cc1ccc(-c2noc(C3CCCN(C(=O)c4ccc(C(C)(C)C)cc4)C3)n2)o1 (stereo not drawn)	DT40 TDP1 CPT inconclusive, TDP1 cell noCPT 18µM (no result: ClpP mod)
CCC(=O)NC(c1ccc(Cl)cc1Cl)c1ccc2cccnc2c1O (stereo not drawn)	DT40 TDP1 CPT 5.17µM, IL-1B inflam inh -85.5, TDP1 cell noCPT 5.17µM (no result: ClpP mod)
CCC(C)NCCCCOc1cc(C)cc(C(C)C)c1 (stereo not drawn)	DT40 TDP1 CPT inconclusive, TDP1 cell noCPT 18µM
CN(Cc1ccc(Cl)cc1)C(C(=O)NC1CCCCC1)c1cc2ccccc2o1 (stereo not drawn)	TDP1 cell noCPT inconclusive
COCCn1c(C)cc(C(=O)CSc2nc3ccccc3c(=O)n2Cc2ccco2)c1C	D3 ag 43, DT40 TDP1 CPT 6.5µM, TDP1 cell noCPT inconclusive
C[C@H]1CN([C@@H](C)CO)S(=O)(=O)c2ccc(Br)cc2O[C@H]1CN(C)C(=O)c1cccc(F)c1	none
CCOC(=O)CS(=O)(=O)c1ccccc1	IL-1B inflam inh inconclusive
COc1ccc(C(C)=O)cc1COC(=O)c1cnc(Cl)c(Cl)c1	IL-1B inflam inh -82 (no result: ClpP mod)
CC(=O)c1ccc(F)c(-c2cc(C)cc3c2OC(CNC(=O)C[C@@H]2C[C@@H](C)NC(=S)N2)C3)c1 (stereo partly drawn)	none (no result: D3 ag, ClpP mod, IL-1B inflam inh, D3 antag)
CCOC(=O)c1cc2c(=O)n3ccccc3nc2n(CC2CCCO2)c1=NC(=O)/C=C/c1ccccc1 (stereo not drawn)	DT40 TDP1 CPT inconclusive, IL-1B inflam inh inconclusive, TDP1 cell noCPT 15µM
CCO[C@H]1OC(C(=O)N2CCCCCCC2)=C[C@@H](c2coc3ccccc3c2=O)[C@@H]1CCCO	DT40 TDP1 CPT inconclusive, TDP1 cell noCPT inconclusive
COc1ccc(-c2ncccc2OC(=O)C23CC4CC(CC(C4)C2)C3)cc1	DT40 TDP1 CPT 18µM, ClpP mod 25µM, TDP1 cell noCPT 23µM
CCCCN(CCCC)CC(O)c1cc(Cl)cc2c1-c1ccc(Cl)cc1C2=Cc1ccc(Cl)cc1 (stereo not drawn)	DT40 TDP1 CPT 8.9µM, TDP1 cell noCPT inconclusive (no result: D3 ag, IL-1B inflam inh, D3 antag)
COc1ncnc2c1ncn2CCCN1CCN(Cc2cccc3ccccc23)CC1	DT40 TDP1 CPT inconclusive, D3 antag inconclusive, TDP1 cell noCPT 23.1µM

Bioassay records: PubChem, National Center for Advancing Translational Sciences (NCATS)
